Source: PubChem BioAssay (Tox21)
A number with no mark means an inactive call. Results filed as inconclusive are left out. A call without a number means that no potency is given here. The source made the active and inactive calls. Calls come from the whole dose curve.

How the values were obtained:
[1] = target: Acetylcholinesterase (Homo sapiens) (UniProt P22303); experiment: Acetylcholinesterase (AChE) small molecule antagonists: colormetric cell-based qHTS assay (AID 1347395); note: nearly all actives have a fitted effect of over 30% in size; note: potency is the fitted concentration of half-maximal effect
Sequence of Acetylcholinesterase (Homo sapiens) (P22303 whole entry, looked up): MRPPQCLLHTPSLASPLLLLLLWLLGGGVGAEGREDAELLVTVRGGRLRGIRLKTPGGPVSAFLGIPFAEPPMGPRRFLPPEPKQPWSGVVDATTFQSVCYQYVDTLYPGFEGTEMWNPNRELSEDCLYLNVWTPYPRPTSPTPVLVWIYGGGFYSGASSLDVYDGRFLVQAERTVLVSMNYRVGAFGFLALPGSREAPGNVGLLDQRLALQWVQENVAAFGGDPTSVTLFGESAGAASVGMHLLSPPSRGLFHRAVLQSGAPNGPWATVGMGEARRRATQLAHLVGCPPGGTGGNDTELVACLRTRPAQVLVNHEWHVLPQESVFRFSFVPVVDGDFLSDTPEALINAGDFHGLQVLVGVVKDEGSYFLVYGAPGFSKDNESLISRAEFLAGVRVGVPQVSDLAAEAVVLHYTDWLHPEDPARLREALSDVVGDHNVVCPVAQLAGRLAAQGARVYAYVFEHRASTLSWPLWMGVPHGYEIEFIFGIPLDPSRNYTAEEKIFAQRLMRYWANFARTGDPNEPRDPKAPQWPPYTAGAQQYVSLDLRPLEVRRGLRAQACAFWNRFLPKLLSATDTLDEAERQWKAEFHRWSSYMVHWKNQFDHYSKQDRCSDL
How it was run: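 Neuroblastoma line SH-SY5Y supplied the enzyme; cells were preincubated with compound for 30 min at 37 C and 5% CO2. Acetylthiocholine with DTNB was then added for 90 min at 37 C, and thiocholine was measured by colour.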

[2] = target: Acetylcholinesterase (Homo sapiens) (UniProt P22303); experiment: Acetylcholinesterase (AChE) small molecule antagonists: enzyme-based qHTS assay (AID 1347397); settings: Potency: AChE enzyme activity inhibition; outcome: AChE enzyme activity inhibition; note: nearly all actives have a fitted effect of over 55% in size; note: potency is the fitted concentration of half-maximal effect
How it was run: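 Absorbance-based detection of thiocholine with DTNB served as the read-out. Recombinant human AChE was exposed to compound for 30 min at RT before a 10 min RT incubation with acetylthiocholine.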

[3] = target: Acetylcholinesterase (Homo sapiens) (UniProt P22303); experiment: Acetylcholinesterase (AChE) small molecule antagonists: fluorescence cell-based qHTS assay (AID 1347398); settings: Potency: AChE activity; outcome: AChE activity; note: nearly all actives have a fitted effect of over 50% in size; note: potency is the fitted concentration of half-maximal effect
How it was run: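 Fluorimetric cell-based assay: intact SH-SY5Y cells, 30 min compound preincubation at 37 C, acetylthiocholine substrate with thiol probe Thiolite Green, 40 min RT development, fluorescence 490/520 nm.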

[4] = target: Acetylcholinesterase (Homo sapiens) (UniProt P22303); experiment: Acetylcholinesterase (AChE) small molecule antagonists: enzyme-based qHTS assay with human liver microsomes (AID 1347399); settings: Potency: qHTS inhibition; outcome: qHTS inhibition; note: nearly all actives have a fitted effect of over 60% in size
How it was run: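 Recombinant human AChE (50 mU/mL in the enzyme mix) and human liver microsomes (0.25 mg/mL final) were preincubated with compound and NADPH (0.25 mg/mL final) for 30 min at 37 C. Acetylthiocholine/DTNB was then added; thiocholine was read colorimetrically after 10 min at room temperature.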

SMILES	Potency [1]	Potency [2]	Potency [3]	Potency [4]	activity, negative = inhibition [1]	activity change, negative = inhibition [2]	activity change, negative = inhibition [3]	activity change, negative = inhibition [4]
CCCCCc1ccco1	inactive	inactive	inactive	inactive				
COc1cc(Cl)c(OC)cc1N	inactive	inactive	inactive	inactive				
CC(CO)CO	inactive	inactive	inactive	inactive				
CCCC1CCCC(=O)O1 (stereo not drawn)	inactive	inactive	inactive	inactive				
O=C1CC2(CCCC2)CC(=O)N1	inactive	inactive	inactive	inactive				
C[C@H](O)C(=O)Nc1c(I)c(C(=O)NC(CO)CO)c(I)c(C(=O)NC(CO)CO)c1I	inactive	inactive	inactive	inactive				
CC(C)COC(=O)c1ccc(O)cc1	inactive	inactive	inactive	inactive				
C[N+]1(C)CCCC(OC(=O)C(O)(c2ccccc2)c2ccccc2)C1 (stereo not drawn)	inactive	inactive	inactive	inactive				
CCC(=O)OCCOc1ccccc1	inactive	inactive	inactive	inactive				
CCC1(CO)COCOC1	inactive	inactive	inactive	inactive				
CCCN(CCC)c1c([N+](=O)[O-])cc(C(F)(F)F)c(N)c1[N+](=O)[O-]	inactive	inactive	inactive	inactive				
OC1CCC(C2CCCCC2)CC1 (stereo not drawn)	inactive	inactive	inactive	inactive				
CCCC(C)C(O)CC (stereo not drawn)	inactive	inactive	inactive	inactive				
CCCCCCCCCCCCSC	inactive	inactive	inactive	inactive				
O=C(O)c1ccccc1C(=O)Nc1ccc(S(=O)(=O)Nc2nccs2)cc1	inactive	inactive	inactive	inactive				
NCC1(Cc2noc(=O)[nH]2)CCCCC1	inactive	inactive	inactive	inactive				
CC1CCC(C(C)(C)O)CC1 (stereo not drawn)	inactive	inactive	inactive	inactive				
O=C1OC(=O)c2cc([N+](=O)[O-])ccc21	inactive	inactive	inactive	inactive				
CC1CCCO1 (stereo not drawn)	inactive	inactive	inactive	inactive				
CC(=O)[C@H]1[C@H](C#N)C[C@H]2[C@@H]3CC=C4C[C@@H](O)CC[C@]4(C)[C@H]3CC[C@@]21C	inactive	inactive	inactive	inactive				
CCCCCN(CCCCC)C(=O)C(CCC(=O)O)NC(=O)c1ccc(Cl)c(Cl)c1 (stereo not drawn)	inactive	inactive	inactive	inactive				

SMILES	Potency [1]	Potency [2]	Potency [3]	Potency [4]	activity, negative = inhibition [1]	activity change, negative = inhibition [2]	activity change, negative = inhibition [3]	activity change, negative = inhibition [4]
COC(=O)CC(C)=O	inactive	inactive	inactive	inactive				
Cc1nc([N+](=O)[O-])cn1-c1ccc([N+](=O)[O-])cc1	inactive	inactive	inactive	inactive				
CC(=O)Oc1cc2c(s1)CCN(C(C(=O)C1CC1)c1ccccc1F)C2 (stereo not drawn)	inactive	inactive	inactive	inactive				
Nc1ccc(NCCO)c([N+](=O)[O-])c1	35.6 µM (active)	71 µM (active)	35.6 µM (active)	inactive				
Nc1ccc(C(=O)OCC(O)CO)cc1 (stereo not drawn)	inactive	inactive	inactive	inactive				
CC(C)Cc1ccc(C(C)C(=O)OCc2ccccn2)cc1 (stereo not drawn)	inactive	inactive	inactive	inactive				
FC(F)(F)C(F)(F)C(F)(F)C(F)(F)C(F)(F)C(F)(F)CCI	inactive	inactive	inactive	inactive				
CCOC(=S)SSC(=S)OCC	inactive	inactive	inactive	inactive				
CCCCCCCCOC(=O)CCCCCCCCC(=O)OCCCCCCCC	inactive	inactive	inactive	inactive				
C[C@H]1O[C@@H](n2cc(F)c(=O)[nH]c2=O)[C@H](O)[C@@H]1O	inactive	inactive	inactive	inactive				
O=C(C(=O)c1ccco1)c1ccco1	inactive	inactive	inactive	inactive				
C=CCCCCCCCCCCCCCC					0.819% [at 23.6 µM]	0.291% [at 23.6 µM]	5.43% [at 23.8 µM]	-1.13% [at 23.6 µM]
OC1CCCCC1c1ccccc1 (stereo not drawn)	inactive	inactive	inactive	inactive				
c1ccc(-c2nn[nH]n2)cc1	inactive	inactive	inactive	inactive				
O=C1Cc2ccccc2N1c1c(Cl)cccc1Cl	inactive	inactive	inactive	inactive				
Cc1occc(=O)c1OC(=O)C(C)C	inactive	inactive	inactive	inactive				
CC(=O)OCC(=O)Nc1cc(C#N)cc(NC(=O)COC(C)=O)c1Cl	inactive	inactive	inactive	inactive				
O=S(O)CO	inactive	inactive	inactive	inactive				
CCOC(=O)C(C)(C)C	inactive	inactive	inactive	inactive				
CN(C1CCCCC1)S(=O)(=O)c1ccccc1N	inactive	inactive	inactive	inactive				
CCOC(=O)c1cnc2c(cnn2CC)c1NN=C(C)C	inactive	inactive	inactive	inactive				
